What all share (assay): Cytotoxic Profiling of Annotated Libraries Using Quantitative High-Throughput Screening (AID 1296008); note: nearly all actives have a fitted effect of over 60% in size
What all share (conditions): Five cell lines viability, CellTiter-Glo ATP luminescence, 48-72 h; max response: stronger effect = lower value
Background: ATP-based viability assays read luminescence as a measure of living cells.

Experiment [1] relates to CRL-7250. In short, it runs like this:
(§1)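 Cytotoxicity was measured as CellTiter-Glo ATP luminescence, read after 10 min at room temperature. Compound treatment of the cells lasted 48 or 72 hr at 37 degrees Celsius in a qHTS format.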

In experiment [2] the test system is HEK293. The essentials: as §1
The subject of experiment [3] is HaCat. The essentials: as §1
The subject of experiment [4] is KB-3-1. The essentials: as §1
Experiment [5] has as its system NIH3T3. The essentials:
as §1

Inconclusive results are not listed. Unmarked numbers belong to inactive results. The source made the active and inactive calls. Calls come from the whole dose curve; as a rule, active = well fitted inhibition curve with a large enough effect; inconclusive = small, poorly fitted or top-dose-only effect; inactive = flat fitted curve, though single readings scatter.
% is set by controls: 0 for no effect and ±100 for the full control effect; potency is the fitted concentration of half-maximal effect.

`CC[C@@H](O)C[C@@H]1C(C)=C[C@@H]2CCCC[C@@H]2[C@@]1(C)C(=O)O`: the max response is -0.45% in experiment [1], -6.46% in experiment [2], -3.74% in experiment [3] and -7.4% in experiment [5]. In addition, the molecule was called inactive in experiment [4].
Regarding `O=C(O)c1cccc(S(=O)(=O)N2CCc3ccccc3C2)c1`, the max response in experiment [1] is 0.0752%; in experiment [2], -4.38%; in experiment [3] it was -24.7%; in experiment [4] it was 0.457%; in experiment [5] it was -16.4%.
In the case of `C[C@H](O)[C@H](O)/C=C/c1cccc(O)c1CO`, the max response is -1.75% in experiment [1]; -4.7% in experiment [2]; -3.13% in experiment [3]; 8.41% in experiment [4]; -3.03% in experiment [5].
With `COc1cc2ncnc(Nc3cccc(Cl)c3F)c2cc1OC(=O)N1CCN(C)C[C@H]1C`, the max response in experiment [1] is -58.2%; in experiment [2], -115%; in experiment [3], -86.6%; in experiment [5] it was -86.1%. Moreover, the call in experiment [4] was inactive.
Regarding `COc1cc(/C=C/C(=O)OC[C@H]2O[C@@](CO)(O[C@H]3O[C@H](CO)[C@@H](O)[C@H](O)[C@H]3O)[C@@H](OC(=O)/C=C/c3ccc(O)c(OC)c3)[C@@H]2O)ccc1O`, the max response in experiment [1] was -25.3%; in experiment [2], 4.27%; in experiment [3], -7.21%; in experiment [4], -7.62%; in experiment [5] it was 0.754%.
For `C[C@@H]1O[C@@H](O[C@H]2[C@H](OC(=O)[C@]34CCC(C)(C)C[C@H]3C3=CCC5[C@@]6(C)C[C@H](O)[C@H](O[C@@H]7O[C@H](CO)[C@@H](O[C@H]8OC[C@](O)(CO)[C@H]8O)[C@H](O)[C@H]7O)[C@@](C)(CO)C6[C@H](O)C[C@@]5(C)[C@]3(C)C[C@H]4O)OC[C@H](O)[C@@H]2O)[C@H](O)[C@H](O)[C@H]1O[C@@H]1OC[C@@H](O)[C@H](O[C@@H]2OC[C@](O)(CO)[C@H]2O)[C@H]1O` (stereo not given in full), in experiment [1], the molecule was called inactive. Besides, the max response was 0.437% in experiment [2], -7.37% in experiment [3], 8.08% in experiment [4] and -0.781% in experiment [5].
As to `CC(C)[C@H]1CC[C@@]2(O)COC(=O)[C@H]2[C@@H]1/C=C(\CO)C(=O)O`, the max response was -25.6% in experiment [1]; 2.97% in experiment [2]; -2.34% in experiment [3]; 0.265% in experiment [4]; -2.01% in experiment [5].
As for `CC(C)C1=CC2C(CC[C@]2(C)O)[C@](C)(O)CC1` (stereo not given in full), the max response was -11.6% in experiment [1], -1.9% in experiment [2], 2.33% in experiment [3] and 2.57% in experiment [5]. The call in experiment [4] was inactive.
Turning to `C[C@@H]1C(=O)O[C@H]2C[C@]34[C@H]5C[C@@H](C(C)(C)C)[C@]36[C@@H](OC(=O)[C@H]6O)O[C@]4(C(=O)O5)[C@]21O`, the max response in experiment [1] was -0.0261%; in experiment [2] it was -44.8%; in experiment [3] it was 3.22%; in experiment [4] it was -3.28%; in experiment [5], 3.92%.
`CC(C)=CCC[C@](C)(O)[C@H]1CC[C@]2(C)[C@@H]1[C@H](O)CC1[C@@]3(C)CC[C@H](O)C(C)(C)C3[C@@H](O[C@@H]3O[C@H](CO)[C@@H](O)[C@H](O)[C@H]3O[C@@H]3OC[C@@H](O)[C@H](O)[C@H]3O)C[C@]12C` (stereo not given in full): the max response in experiment [1] is -0.925%; in experiment [2], 4.3%; in experiment [3] it was -1.39%; in experiment [5] it was 1.41%. For the same molecule, the molecule was called inactive in experiment [4].
On to `C=C[C@@]12COC(=O)C(=C)C1[C@@H](O)[C@H](C(=C)C(=O)OC)[C@@H](OC(=O)C(=C)CO)C2` (stereo not given in full), for which the max response in experiment [1] was -22.2%; in experiment [3] it was -6.28%; in experiment [5] it was -25.8%. Moreover, the Potency in experiment [2] is 10000 nM (active). For the same molecule, the molecule was classed as inactive in experiment [4].
As for `COC(=O)C1(C)CCC2(C(=O)O)CCC3(C)C(=CCC4C5(C)CC(O)C(OC6OCC(O)C(O)C6O)C(C)(CO)C5CCC43C)C2C1` (stereo not given), the max response is 3.48% in experiment [1]; 0.887% in experiment [2]; -27.2% in experiment [3]; 9.85% in experiment [4]; -9.3% in experiment [5].
As to `COc1ccc(CCO[C@@H]2O[C@H](CO[C@@H]3OC[C@H](O)[C@H](O)[C@H]3O)[C@@H](O)[C@H](O)[C@H]2O)cc1`, the max response is -3.54% in experiment [1]; -0.354% in experiment [2]; -19% in experiment [3]; 4% in experiment [4]; -5.95% in experiment [5].
`CNC(=O)c1ccccc1Nc1nc(Nc2ccc(N3CCNCC3)cc2)ncc1Cl`: the Potency in experiment [1] is 92 nM (active); in experiment [2], 65.1 nM (active); in experiment [3], 9.2 nM (active); in experiment [4], 25.9 nM (active); in experiment [5], 82 nM (active).
Take `CC1=CC(=O)CC(C)(C)[C@@]1(O)CC[C@@H](C)O[C@@H]1O[C@H](CO)[C@@H](O)[C@H](O)[C@H]1O`: the max response in experiment [1] is 0.369%; in experiment [2], -2.25%; in experiment [3] it was -28.9%; in experiment [4] it was 1.23%; in experiment [5], 0.984%.

Source of the values: PubChem BioAssay (NCATS).
